These results are taken from PubChem BioAssay (Tox21).

Each structure is given as a SMILES string. Results filed as inconclusive are left out. Entries that show only a call come without a potency. The source made the active and inactive calls. The call rests on the fitted dose curve.

Chain of Retinoic acid receptor RXR-alpha (Homo sapiens) (P19793 whole entry, looked up): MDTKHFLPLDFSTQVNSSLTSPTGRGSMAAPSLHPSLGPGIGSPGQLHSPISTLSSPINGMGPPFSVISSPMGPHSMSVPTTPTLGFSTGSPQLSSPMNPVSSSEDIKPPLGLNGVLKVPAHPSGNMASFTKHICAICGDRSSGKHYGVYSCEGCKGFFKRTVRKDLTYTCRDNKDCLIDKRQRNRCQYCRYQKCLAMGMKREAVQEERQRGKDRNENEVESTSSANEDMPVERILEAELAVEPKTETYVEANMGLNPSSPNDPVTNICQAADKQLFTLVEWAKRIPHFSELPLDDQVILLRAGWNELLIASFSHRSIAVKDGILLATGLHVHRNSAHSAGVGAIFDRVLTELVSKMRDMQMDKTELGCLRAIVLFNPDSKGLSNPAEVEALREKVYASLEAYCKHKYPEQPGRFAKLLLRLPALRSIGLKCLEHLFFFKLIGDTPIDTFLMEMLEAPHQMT

Test system in the first assay: not listed separately
The experiment in a line: qHTS assay to identify small molecule agonists of the AP-1 signaling pathway (AID 1159526). The settings on record: ME-180 (cervical carcinoma) AP-1-bla reporter, beta-lactamase FRET ratio, 5 h; series mostly up to 76.8 µM.
As for `CC(=O)/C=C/c1ccc2c(c1)OCO2`, the Potency entry was “inactive”. Same read-out and setting: the value for `CC(C)Oc1cccc(NC(=O)c2ccccc2C(F)(F)F)c1` was “inactive”.

With `Cc1cc(Cl)ccc1O[C@H](C)C(=O)O`, the Potency result was “inactive”.

On to `CC(=[OH+])/C=C(/C)[O-].CC(=[OH+])/C=C(\C)[O-].CC(=[OH+])/C=C(\C)[O-].[Al]`, for which the Potency entry is “inactive”. Same read-out and setting: the value for `CCC(C)c1cc(C(C)(C)C)cc(-n2nc3ccccc3n2)c1O` (centres undefined) was “inactive”; that for `C=COCCCl` was “inactive”; that for `COP(=O)(CCC(=O)NCO)OC` was “inactive”.

As for `CSCCCN=C=S`, the Potency entry is “inactive”.

For the compound `ClC1=C(Cl)[C@]2(Cl)[C@@H]3[C@@H](Cl)[C@@H](Cl)C[C@@H]3[C@@]1(Cl)C2(Cl)Cl`, the Potency result was “inactive”.

The target in the next assay is Retinoic acid receptor RXR-alpha (Homo sapiens) (UniProt P19793). The experiment in a line: qHTS assay to identify small molecule agonists of the RXR signaling pathway (AID 1159527). Further: nearly all actives have a fitted effect of over 35% in size. As to conditions: HEK293T RXRa-UAS-bla, beta-lactamase ratio, 16 h; series mostly up to 76.8 µM. The method in brief:
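Using 9-cis retinoic acid as the reference agonist, chemicals were tested in HEK 293T cells […] for 16 hr; substrate loading lasted 2 hr at room temperature.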
(In qHTS, concentration-response curves come from the screen itself.)
As for `CC(C)(C)c1cc([N+](=O)[O-])cc(C(C)(C)C)c1O`, the outcome was inactive. Same read-out and setting: the value for `Cc1cc(Cl)ccc1O[C@H](C)C(=O)O` was “inactive”; that for `CC(=[OH+])/C=C(/C)[O-].CC(=[OH+])/C=C(\C)[O-].CC(=[OH+])/C=C(\C)[O-].[Al]` was “inactive”; that for `CC(=O)OC1(c2ccccc2)CCN(CCc2ccccc2)CC1` was “inactive”.

Regarding `C=COCCCl`, the result was inactive.

With `Oc1ccc(C(c2ccc(O)cc2)(C(F)(F)F)C(F)(F)F)cc1`, the result was inactive. On the same count and under the same terms, the value for `c1ccc(Nc2ccc3ccccc3c2)cc1` was “inactive”; that for `COP(=O)(CCC(=O)NCO)OC` was “inactive”.

On to `CSCCCN=C=S`, for which the outcome was inactive.

As to `ClC1=C(Cl)[C@]2(Cl)[C@@H]3[C@@H](Cl)[C@@H](Cl)C[C@@H]3[C@@]1(Cl)C2(Cl)Cl`, the outcome was inactive.
